Test results taken from PubChem BioAssay (NCATS).
Results filed as inconclusive are left out. Entries that show only a call come without a potency. Activity calls are given as the source filed them. Calls come from the whole dose curve; as a rule, active = well fitted curve in the direction sought with a large enough effect; inconclusive = small, poorly fitted or top-dose-only effect, or another doubt; inactive = no such curve, though single readings can be large; an effect the other way counts as inactive or inconclusive.

Key:
[1] = biological target: Aldehyde dehydrogenase, mitochondrial (Homo sapiens) (UniProt P05091); experiment: qHTS for Inhibitors of the Aldehyde Dehydrogenase Family (ALDH2) Primary screen (AID 2061308); note: nearly all actives have a fitted effect of over 55% in size
[2] = biological target: Retinaldehyde dehydrogenase 3 (Homo sapiens) (UniProt P47895); experiment: qHTS for Inhibitors of the Aldehyde Dehydrogenase Family (ALDH1A3) Primary screen (AID 2061315)

Compound	Potency [1]	Potency [2]
Cc1nnc(-c2cnn(C)c2)n1CCCn1ccnc1	inactive	inactive
Cc1nc(CN(C)c2ncnc3ccc(-c4ccc5c(c4)OCO5)cc23)cs1	inactive	inactive
COc1ccc(-c2nc(Nc3ccc(F)c(F)c3)c3ccccc3n2)cc1	inactive	inactive
O=C(O)c1ccc(CSc2nnc(-c3ccc([S+](=O)([O-])N4CCCC4)cc3)n2-c2ccccc2)cc1	inactive	inactive
N#CN1CCC(NS(=O)(=O)c2cccc(F)c2)C1 (stereo not given)	inactive	inactive
C/C=C1\[C@H](O[C@@H]2O[C@H](CO)[C@@H](O)[C@H](O)[C@H]2O)OC=C2C(=O)OCCc3ccc(O)c(c3)Oc3ccc(cc3)CCOC(=O)C[C@H]21	inactive	inactive
CN(C)c1ccccc1-c1csc(N2CCC(C(N)=O)CC2)n1	inactive	inactive
CC(=O)c1ccc(NC(=O)c2cnn3c(C)cc(C)nc23)cc1	inactive	inactive
O=c1c2ccc(F)cc2nc2sc(Nc3ccc4c(c3)CCC4)nn12	inactive	inactive
N#Cc1cccc(-c2csc(N3CCC(C(N)=O)CC3)n2)c1	inactive	inactive
COc1ccc(CCC(=O)NCCc2nc3ccccc3n2CCOc2ccc(C)cc2)cc1	inactive	inactive
O=c1c2ccc(Cl)cc2nc2sc(Nc3ccc4c(c3)CCC4)nn12	inactive	inactive
N#CCC(C1CCCC1)n1cc(-c2ncnc3[nH]ccc23)cn1 (stereo not given)	inactive	inactive
O=C(Nc1nc(-c2ccccc2)cs1)c1ccncc1NS(=O)(=O)c1ccc2c(c1)CCC2	inactive	inactive
Cc1cccc(NC(=O)c2cnn3c(C)cc(C)nc23)c1	inactive	inactive
CC1=CC2/C=C(\C)CCC(O)C/C=C/C(=O)OC23C(=O)NC(CC(C)C)C3C1C (stereo not given)	inactive	inactive
CCCCN(C)C(=O)Cn1nc(-c2cccc(C)c2)ccc1=O	inactive	inactive
CCC1CCC(C(=O)Nc2ccc(S(=O)(=O)Nc3nccs3)cc2)CC1 (stereo not given)	inactive	inactive
COc1ccnc(NC(=S)N2CCN(c3ccc4ccccc4n3)CC2)c1	inactive	inactive
CC(C)c1ccccc1-c1nc(NCc2ccc(-c3cccnc3)cc2)c2sccc2n1	inactive	inactive
